The list is not random: actives were taken first. Their share in the collection is about 3.4%.
VDR inhibitor = inhibitors of human vitamin D receptor | 400,000 compounds, 0.93% hits | VDR-SRC2-3 peptide fluorescence polarization, 2 h | Potency, µM, actives largely listed as inhibitors
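Two reagent solutions held at 4 deg C in the dark were dispensed, compounds pinned at 23 nl, and the mixture incubated 2 h at room temperature. Read-out: fluorescence polarization of VDR–SRC2-3 peptide binding.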
PKM2 act = activators of human pyruvate kinase M2. purified PKM2, Kinase-Glo ATP luminescence, activation; response scale: 0% is enzyme alone, no compound. Potency, µM (doses to about 57.5 µM), hits mostly activators. 260,000 compounds, 0.34% hits. AID 1631; further: nearly all actives have a fitted effect of over 55% in size
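hPK-M2, >95% pure; 0.1 mM ADP / 0.5 mM PEP final; imidazole pH7.2 buffer w/ 7 mM MgCl2, 50 mM KCl; 1 h RT; Kinase-Glo lum. Intermediate enzyme activity for dual inhibitor/activator qHTS.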
PLK1 PBD block = inhibitors of human PLK1 polo-box domain binding; P53350; Plk1 PBD binding of FITC phosphopeptide, fluorescence polarization; Potency, µM, hits mostly inhibitors; 360,000 compounds, 2.8% hits; further: series mostly up to about 57 µM; nearly all actives have a fitted effect of over 65% in size
Mito fusion act = inhibitors of mitochondrial division or activators of mitochondrial fusion | AID 485298 | 320,000 compounds, 0.23% hits | S. cerevisiae fusion-defective mutant growth rescue, CellTiterGlo 48 h | Potency, µM (doses to about 46.1 µM), hits mostly activators; further: nearly all actives have a fitted effect of over 45% in size
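Read-out: ATP-based luminescence (CellTiterGlo, 10 min ambient) reporting growth of fusion-defective ts yeast after 48 hours at 37C on glycerol/ethanol YPEG medium in the presence of compound.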
GLS inh = glutaminase GLS (human) inhibition | O94925 | GLS enzymatic activity, qHTS titration | Potency, µM (top dose mostly 45.5 µM), actives largely listed as inhibitors | 410,000 compounds, 0.21% hits | AID 624170
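hKGA in 45 mM KH2PO4 pH 8.2, 0.02% Tween-20 with pin-transferred compounds; 1 mM L-glutamine (stock) plus glutamate oxidase/HRP/Amplex Red coupling added. Fluorescence read initially and after 30 min at RT.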
GCN5L2 inh = inhibitors of human GCN5L2 histone acetyltransferase; Q92830; GCN5L2 HAT assay, ThioGlo1 CoA-SH fluorescence; Potency, µM (top dose mostly 58.9 µM), actives largely listed as inhibitors; 390,000 compounds, 0.21% hits; AID 504327
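Titration-based screen in which CoA formation is detected via maleimide probe ThioGlo1 (50uM) turning fluorescent on thiol reaction; substrates H3(1-25) 75uM and acetyl-CoA 70uM, GCN5L2 20nM, 20 min incubation at room temperature.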
VDR confirm = inhibits human vitamin D receptor, primary hit validation; shares compounds with VDR inhibitor; VDR-coactivator inhibition assay, qHTS confirmation; Potency, µM, actives largely listed as inhibitors; 840 compounds, 89% hits
VDR FP = VDR (human) coactivator binding inhibition, fluorescein polarization | shares compounds with VDR inhibitor | VDR-coactivator binding, fluorescein fluorescence polarization | Potency, µM (doses to about 57.1 µM), most hits filed as inhibitors | 840 compounds, 48% hits | AID 602200
VDR bla = inhibits human VDR in beta-lactamase reporter cells | shares compounds with VDR inhibitor | VDR beta-lactamase reporter cells, FRET ratio; cells co-treated with VDR agonist LG190178 | Potency, µM (top dose mostly 46.1 µM), hits mostly inhibitors | 840 compounds, 23% hits | AID 602202
VDR cytotox = cell toxicity, VDR inhibitor hit counter-screen; shares compounds with VDR inhibitor; cytotoxicity counter-screen, cell viability, qHTS; 840 compounds, 18% hits; Potency, µM (doses to about 48.3 µM), most hits filed as cytotoxic; further: nearly all actives have a fitted effect of over 75% in size
Numbers stand for hits; i = inactive; ? = inconclusive; nt = not tested or not shown; [ ] = remark or other dose. The call rests on the fitted dose curve; in most records, active means well fitted curve in the direction sought with a large enough effect; inconclusive means small, poorly fitted or top-dose-only effect, or another doubt; inactive means no such curve, though single readings can be large; an effect the other way counts as inactive or inconclusive.

SMILES | VDR inhibitor | PKM2 act | PLK1 PBD block | Mito fusion act | GLS inh | GCN5L2 inh | VDR confirm | VDR FP | VDR bla | VDR cytotox
O=S(=O)(c1ccc(-c2cc(C(F)(F)F)on2)s1)N1CCN(c2cccc(Cl)c2)CC1 | i | nt | nt | nt | i | i | nt | nt | nt | nt
Nc1ccc(N2CCCC2)c(S(=O)(=O)Nc2cccc(C(F)(F)F)c2)c1 | 40µM | nt | 4.7µM | nt | ? | i | 11 | ? | i | i
CCOc1ccc(N2CC(C(=O)NC(C)C)CC2=O)cc1 (stereo not given) | i | i | i | i | i | i | nt | nt | nt | nt
Cc1cc(C)n(-c2nc3ccccc3nc2N2CCN(S(=O)(=O)c3ccc4ccccc4c3)CC2)n1 | i | i | i | i | i | i[0.501 µM] | nt | nt | nt | nt
CCOC(=O)N1CCN(CCC(=O)c2ccc(Cl)cc2)CC1 | 35µM | i | 12µM | i | i | i | 12 | 11µM | ? | ?
Cc1ccc(S(=O)(=O)CCC(=O)c2cccc([N+](=O)[O-])c2)cc1 | 16µM | i | 3.8µM | i | i | i | 3.5 | 3.2µM | ? | ?
Fc1cccc(-c2csc(-c3ccno3)n2)c1 | i | i | ? | i | i | i | nt | nt | nt | nt
COc1cccc(C(=O)/C=C/c2ccc(OCC#N)c(OC)c2)c1 | 50µM | i | i | i | i | i | 27 | 14µM | ? | ?
Cc1cccc(C)c1NC(=O)c1nc(S(=O)(=O)Cc2ccccc2F)ncc1Cl | nt | nt | nt | nt | nt | nt | ? | 3.98µM | 6.51µM | ?
N#CCSc1nc2c(cc1C#N)CCCC2 | i | i | i | i | i | i | nt | nt | nt | nt
CS(=O)(=O)c1sc(C#N)c2c1C(=O)CC(c1ccccc1)C2 (stereo not given) | 14µM | ? | 5.3µM | i | i | i | 8.4 | ? | 15µM | 3.7µM
Cc1ccc(C2=NN=C(NC(=O)CSc3nncn3C)SC2)cc1 | 3.2µM | i | 3µM | i | ? | i | 1.1 | ? | i | ?
c1ccc(CCc2nn3c(Cc4ccccc4)nnc3s2)cc1 | 79µM | i | 11µM | i | ? | i | 28 | 25µM | i | ?
COc1ccc(C(=O)/C=C/Sc2nc3ccccc3o2)cc1 | 18µM | i | 0.75µM | i | i | i | 6 | 3.2µM | 21µM | 21µM
Cc1cccc(/C=C/C(=O)c2cc(Br)ccc(=O)c2O)c1 | 16µM | i | 21µM | i | i | ? | 3.8 | i | ? | ?
CCOc1ccc(C(Nc2cccnc2)c2cc(Cl)c3cccnc3c2O)cc1 (stereo not given) | ? | i | 4.7µM | i | i | i | 7.1 | ? | i | ?
COc1cccc(NC(=O)CN(C)C(=O)CSc2ncnc3sc(C)c(C)c23)c1 | i | nt | i | i | i | i | nt | nt | nt | nt
Cc1sc(C(C2C(=O)CC(C)(C)CC2=O)C2C(=O)CC(C)(C)CC2=O)cc1[N+](=O)[O-] | ? | 18µM | 4.7µM | i | i | i | 6.3 | 4µM | i | i
CCOC(=O)C1CCN(C(=O)Cn2nc(C)n3c(cc4cc(F)ccc43)c2=O)CC1 | i | i[0.46 µM] | i | i | i | i | nt | nt | nt | nt
CN1CCC2(CC1)N=C(c1ccc(F)cc1)C(=S)N2C(=O)c1ccc(C(C)(C)C)cc1 | ? | i | 24µM | i | i | i | ? | ? | ? | ?
O=C(O)c1ccccc1C(c1ccccc1)c1ccccc1O (stereo not given) | i | nt | i | nt | i | nt | nt | nt | nt | nt
O=C(/C=C/c1ccc(O)c(O)c1)c1ccc(S(=O)(=O)N2CCCCCC2)cc1 | 79µM | i | i | i | i | i | 24 | 25µM | i | i
CC1(C)CC(=O)C(C(c2cc([N+](=O)[O-])ccc2Cl)C2C(=O)CC(C)(C)CC2=O)C(=O)C1 | i | nt | i | nt | i | nt | nt | nt | nt | nt
COc1ccc(C(=O)/C=C/c2ccccc2F)c(OC(=O)c2ccc([N+](=O)[O-])cc2)c1 | ? | i | i | i | i | i | ? | 6.3µM | ? | i
Cc1ccc(Nc2nc3ccccc3c(=O)[nH]2)cc1C | i | i | i | i | i | i | nt | nt | nt | nt
NS(=O)(=O)c1ccc(CCNC(=O)/C=C/c2ccc([N+](=O)[O-])cc2)cc1 | i | i | i | i | i | i | nt | nt | nt | nt

Assay outcomes as filed in PubChem BioAssay.
